# Experimental data published in the supplement of paper PMC11018630.
# Where a name gives a salt, the structure may show the parent alone. ± gives the standard deviation of the averaged measurements. Whole data set: some 1,100 compounds, median “day of extracellular matrix detachment from plate” near 16, cut for the lowest 2% near 10. Only a selection was taken, and the lowest values are over-represented in it overall.
# System: RDEB dermal fibroblasts EB71
# Test: day of extracellular matrix detachment from plate (days); higher = delayed detachment (less fibrotic matrix)
# Details: compound concentration: 10 uM
row,Compound,day of extracellular matrix detachment from plate
1,O=C(O)CCC(=O)c1ccc(-c2ccccc2)cc1 [Fenbufen],13
2,Nc1nc(=O)n([C@@H]2CS[C@H](CO)O2)cc1F [Emtricitabine],19.3 ± 6.3
3,O=c1ccn([C@@H]2O[C@H](CO)[C@@H](O)[C@H]2O)c(=O)[nH]1 [Uridine],12
4,COc1ccc(CC2c3cc(OC)c(OC)cc3CC[N+]2(C)CCC(=O)OCCCCCOC(=O)CC[N+]2(C)CCc3cc(OC)c(OC)cc3C2Cc2ccc(OC)c(OC)c2)cc1OC (stereo not given) [Atracurium Besylate],15.7 ± 6.3
5,COc1ccc(C[C@@H]2c3cc(OC)c(OC)cc3CC[N@+]2(C)CCC(=O)OCCCCCOC(=O)CC[N@@+]2(C)CCc3cc(OC)c(OC)cc3[C@H]2Cc2ccc(OC)c(OC)c2)cc1OC [Cisatracurium Besylate],10 ± 1.7
6,CCC(=O)O[C@@H](O[P@](=O)(CCCCc1ccccc1)CC(=O)N1C[C@H](C2CCCCC2)C[C@H]1C(=O)O)C(C)C [Fosinopril Sodium],19
7,OC(Cn1cncn1)(Cn1cncn1)c1ccc(F)cc1F [Fluconazole],12.7 ± 2.9
8,Nc1ccc(C(=O)NCC(=O)O)cc1 [Sodium 4-aminohippurate Hydrate],13
9,Cn1c(=O)c2c(ncn2CC2OCCO2)n(C)c1=O [Doxofylline],13
10,CN(C)CCC[C@@]1(c2ccc(F)cc2)OCc2cc(C#N)ccc21 [Escitalopram Oxalate],13
11,OC[C@@H](O)[C@@H](O)[C@H](O)[C@@H](O)CO [Sorbitol],16
12,OC[C@@H](O)[C@@H](O)[C@H](O)[C@H](O)CO [D-Mannitol],13.7 ± 8.1
13,O=C[C@H](O)[C@@H](O)[C@H](O)CO [Xylose],10 ± 1.7
14,COc1cc2ncnc(Nc3ccc(F)c(Cl)c3)c2cc1OCCCN1CCOCC1 [Gefitinib (ZD1839)],29.4 ± 6
15,N#C[C@@H]1C[C@@H]2C[C@@H]2N1C(=O)[C@@H](N)C12CC3CC(CC(O)(C3)C1)C2 [Saxagliptin hydrate],16.3 ± 1.1
16,CCCc1nc(C)c2c(=O)nc(-c3cc(S(=O)(=O)N4CCN(CC)CC4)ccc3OCC)[nH]n12 [Vardenafil HCl Trihydrate],16
17,COC(=O)C1=C(C)NC(C)=C(C(=O)OCCN2CCN(C(c3ccccc3)c3ccccc3)CC2)C1c1cccc([N+](=O)[O-])c1 (stereo not given) [Manidipine 2HCl],18.3 ± 4
18,COC(=O)C1=C(C)NC(C)=C(C(=O)OCCN2CCN(C(c3ccccc3)c3ccccc3)CC2)C1c1cccc([N+](=O)[O-])c1 (stereo not given) [Manidipine],20.3 ± 2.3
19,O=C(c1cc(Cc2n[nH]c(=O)c3ccccc23)ccc1F)N1CCN(C(=O)C2CC2)CC1,27.8 ± 5.5
20,CC1(C)S[C@@H]2[C@H](NC(=O)C(C(=O)O)c3ccccc3)C(=O)N2[C@H]1C(=O)O (stereo not given in full) [Carbenicillin disodium],18
21,CSc1nc2cc(Cl)c(Oc3cccc(Cl)c3Cl)cc2[nH]1 [Triclabendazole],13
22,CN(C)/N=N/c1[nH]cnc1C(N)=O [Dacarbazine],11
23,CCC[C@H](N[C@@H](C)C(=O)N1[C@H](C(=O)O)C[C@@H]2CCCC[C@@H]21)C(=O)OCC [Perindopril Erbumine],21 ± 1.7
24,OC(CCN1CCCC1)(c1ccccc1)C1CCCCC1 (stereo not given) [Procyclidine HCl],16 ± 1.7

row,Compound,day of extracellular matrix detachment from plate
1,CC1(C)[C@H](C(=O)O)N2C(=O)C[C@H]2S1(=O)=O [Sulbactam sodium],11 ± 1.7
2,C[C@]1(Cn2ccnn2)[C@H](C(=O)O)N2C(=O)C[C@H]2S1(=O)=O [Tazobactam],20 ± 1.7
3,CC1(C)[C@H](C(=O)O)N2C(=O)C[C@H]2S1(=O)=O [Sulbactam],10 ± 1.7
4,CC1(C)S[C@@H]2[C@H](NC(=O)Cc3ccccc3)C(=O)N2[C@H]1C(=O)O [Penicillin G Sodium],13
5,CC(C)(Oc1ccc(Cl)cc1)C(=O)O [Clofibric Acid],13
6,CC(=O)O[C@]1(C(C)=O)CC[C@H]2[C@@H]3C[C@H](C)C4=CC(=O)C=C[C@]4(C)[C@@]3(F)[C@@H](O)C[C@@]21C [Fluorometholone Acetate],27.2 ± 3.5
7,N#CC(c1ccc(Cl)cc1)c1c(Cl)cc(-n2ncc(=O)[nH]c2=O)cc1Cl (stereo not given) [Diclazuril],15.7 ± 6.3
8,O=C(O)CCc1nc2ccccc2[nH]1 [Procodazole],13
9,N#C/C(=C1/SC[C@@H](c2ccc(Cl)cc2Cl)S1)n1ccnc1 [Luliconazole],13
10,C[N+]1(C)CCC(OC(=O)C(O)(c2ccccc2)C2CCCC2)C1 (stereo not given) [Glycopyrrolate],20.3 ± 2.9
11,CCN(CC)CCOCCOC(=O)C(CC)(CC)c1ccccc1 [Oxeladin Citrate],13
12,CN1C2=CC(=O)/C(=N\NC(N)=O)C=C2CC1S(=O)(=O)O (stereo not given) [Carbazochrome sodium sulfonate (AC-17)],16.7 ± 2.3
13,C/C(O)=C(\C#N)C(=O)Nc1ccc(C(F)(F)F)cc1 [Teriflunomide],13
14,C[C@](N)(Cc1ccc(O)c(O)c1)C(=O)O [Methyldopa],10.3 ± 1.1
15,NCCc1ccc(O)c(O)c1 [Dopamine HCl],15.7 ± 6.3
16,C[C@@](Cc1ccc(O)c(O)c1)(NN)C(=O)O [Carbidopa],15.7 ± 6.3
17,CO/N=C(\C(=O)N[C@@H]1C(=O)N2C(C(=O)O)=C(COC(N)=O)CS[C@H]12)c1ccco1 [Cefuroxime sodium],17
18,NCCCCC(NC(=O)C1CCCN1C(=O)C1CSSCC(N)C(=O)NC(Cc2ccc(O)cc2)C(=O)NC(Cc2ccccc2)C(=O)NC(CCC(N)=O)C(=O)NC(CC(N)=O)C(=O)N1)C(=O)NCC(N)=O (stereo not given) [Lypressin Acetate],23 ± 1.7
19,COc1cc(Nc2ncc3c(n2)-c2ccc(Cl)cc2C(c2c(F)cccc2OC)=NC3)ccc1C(=O)O [Alisertib (MLN8237)],25
20,CC[C@H](NC(=O)[C@H](C)NC)C(=O)N1C[C@@H](O)C[C@H]1Cc1c(-c2[nH]c3cc(F)ccc3c2C[C@@H]2C[C@H](O)CN2C(=O)[C@H](CC)NC(=O)[C@H](C)NC)[nH]c2cc(F)ccc12 [Birinapant],19 ± 6.9
21,CC(=O)O[C@]1(C(C)=O)CC[C@H]2[C@@H]3C[C@H](C)C4=CC(=O)CC[C@]4(C)[C@H]3CC[C@@]21C [Medroxyprogesterone acetate],19.3 ± 6.3
22,[I-].[K+] [Potassium Iodide],15.7 ± 6.3
23,CCN1CC(CCN2CCOCC2)C(c2ccccc2)(c2ccccc2)C1=O (stereo not given) [Doxapram HCl],18
24,CN(C)CCc1c[nH]c2ccc(CS(=O)(=O)N3CCCC3)cc12 [Almotriptan Malate],19.3 ± 6.3

row,Compound,day of extracellular matrix detachment from plate
1,NC(=O)Cc1cccc(C(=O)c2ccccc2)c1N [Nepafenac],14.3 ± 2.9
2,CN1CCC(=C2c3ccccc3CCc3cccnc32)CC1 [Azatadine dimaleate],18
3,Cc1ccc(NC(=O)c2ccc(CN3CCN(C)CC3)cc2)cc1Nc1nc(-c2cccnc2)cs1 [Masitinib (AB1010)],36
4,CC(C)(C)c1nc(-c2cccc(NS(=O)(=O)c3c(F)cccc3F)c2F)c(-c2ccnc(N)n2)s1,32.5 ± 2.1
5,CO/N=C(\C(=O)N[C@@H]1C(=O)N2C(C(=O)OCOC(=O)C(C)(C)C)=C(/C=C\c3scnc3C)CS[C@H]12)c1csc(N)n1 [Cefditoren pivoxil],15.7 ± 6.3
6,CCOC(=O)[C@H](CCc1ccccc1)N[C@H]1CS[C@H](c2cccs2)CN(CC(=O)O)C1=O [Temocapril HCl],19.3 ± 6.3
7,CCC[S+]([O-])c1ccc2[nH]c(NC(=O)OC)nc2c1 (stereo not given) [Albendazole Oxide],16
8,CC1(C)S[C@@H]2[C@H](NC(=O)[C@H](N)c3ccc(O)cc3)C(=O)N2[C@H]1C(=O)O [Amoxicillin],16.7 ± 2.3
9,CC1(C)S[C@@H]2[C@H](NC(=O)[C@H](N)c3ccc(O)cc3)C(=O)N2[C@H]1C(=O)O [Amoxicillin Sodium],15.7 ± 6.3
10,CC(C)C(=O)Oc1ccc(CO)cc1[C@H](CCN(C(C)C)C(C)C)c1ccccc1 [Fesoterodine Fumarate],15.7 ± 6.3
11,O=C(O)c1ccccc1 [Benzoic Acid],13
12,Cc1nc(=O)c2cc(CN(C)c3ccc(C(=O)N[C@@H](CCC(=O)O)C(=O)O)s3)ccc2[nH]1 [Raltitrexed],25
13,NS(=O)(=O)c1cc2c(cc1Cl)N=C(CSCc1ccccc1)NS2(=O)=O [Benzthiazide],13
14,CC(=O)O[C@]1(C(C)=O)CC[C@H]2[C@@H]3C=C(Cl)C4=CC(=O)CC[C@]4(C)[C@H]3CC[C@@]21C [Chlormadinone acetate],26.2 ± 10
15,CO[C@@H]1[C@@H](OC(N)=O)[C@@H](O)[C@H](Oc2ccc3c(O)c(NC(=O)c4ccc(O)c(CC=C(C)C)c4)c(=O)oc3c2C)OC1(C)C [Novobiocin Sodium],15.7 ± 6.3
16,O=S(=O)(O)Oc1ccc(C(c2ccc(OS(=O)(=O)O)cc2)c2ccccn2)cc1 [Sodium Picosulfate],14.5 ± 4
17,Cc1cccc(C)c1NC(=O)C1CCCCN1C (stereo not given) [Mepivacaine HCl],16.5 ± 6.2
18,C[N+](C)(C)CCO.[Cl-] [Choline Chloride],13
19,O=C(CCCCCCNC(=O)c1cnc(N(c2ccccc2)c2ccccc2)nc1)NO [Rocilinostat (ACY-1215)],27
20,Cc1nnc(C(C)C)n1C1C[C@H]2CC[C@@H](C1)N2CC[C@H](NC(=O)C1CCC(F)(F)CC1)c1ccccc1 (stereo in doubt) [Maraviroc],12
21,NC[C@H]1CC[C@H](C(=O)O)CC1 [Tranexamic Acid],23 ± 1.7
22,CC1(O)CCC(C(C)(C)O)CC1 (stereo not given) [Terpin (hydrate)],17
